Inconclusive results are not listed. Active and inactive are the calls of the source. Calls follow the shape of the dose curve; as a rule, active = well fitted curve in the direction sought with a large enough effect; inconclusive = small, poorly fitted or top-dose-only effect, or effect the other way, or another doubt; inactive = no such curve, though single readings can be large or run the other way.

In this assay the target is Alpha-galactosidase A (Homo sapiens) (UniProt P06280). Nature of the assay: Confirmation of Inhibitors of Human alpha-Galactosidase Using Spleen Homogenate. Particulars: alpha-galactosidase enzyme activity; series mostly up to 56.2 µM. Summed up: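 AC50 values come from Hill-equation fits of normalised 4-methylumbelliferone fluorescence (365/440 nm, read after NaOH/glycine stop). Enzyme source: spleen homogenate; substrate 1 mM final; pH 5.0 citrate buffer; 40 min at 37C; compound titration 0.5 nM–58 uM.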
Sequence of Alpha-galactosidase A (Homo sapiens) (P06280 32-429 limits assumed): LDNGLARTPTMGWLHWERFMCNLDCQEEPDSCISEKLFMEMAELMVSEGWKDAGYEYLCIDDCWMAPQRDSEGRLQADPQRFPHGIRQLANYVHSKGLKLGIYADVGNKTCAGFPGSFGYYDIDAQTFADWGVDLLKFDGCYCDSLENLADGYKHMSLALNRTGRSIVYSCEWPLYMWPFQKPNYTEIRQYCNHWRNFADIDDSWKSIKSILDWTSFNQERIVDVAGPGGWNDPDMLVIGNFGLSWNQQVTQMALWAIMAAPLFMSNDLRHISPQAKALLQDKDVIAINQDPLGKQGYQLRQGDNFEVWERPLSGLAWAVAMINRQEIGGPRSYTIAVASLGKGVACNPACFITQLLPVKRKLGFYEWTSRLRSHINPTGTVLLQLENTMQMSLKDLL
With `COc1ccccc1N1CCN(C(c2cccs2)C(C)NC(=O)c2cccs2)CC1` (configuration not stated), the outcome was inactive.
As to `COc1ccccc1NC(=O)c1ccc(Br)o1`, the outcome was inactive.
For `O=C(COC(=O)c1ccccc1Br)NCCc1ccc(F)cc1` the value was “inactive”.
On to `CC(C)(C)OC(=O)NCCCC[C@H](NC(=O)c1nc[nH]c1C(=O)NCc1ccccc1)C(=O)OC(C)(C)C`, for which the compound was classed as inactive.
For `Cc1c(C#N)c(N)nc2c3c(sc12)NC(=O)CC3c1ccc(Cl)cc1` (configuration not stated) the value was “inactive”; for `COc1ccc(-c2cc(=O)c(C(=O)c3ccc(C)cc3)n[nH]2)cc1`, “inactive”; for `N#Cc1c(-c2ccc(F)cc2)cc(-c2cccnc2)nc1N`, “inactive”.
For `COc1ccc(/C=c2\s/c(=C/C(=O)c3ccc(C)cc3)[nH]c2=O)cc1OC`, the call was inactive.
For `O=C(c1ccccc1)N1CCN(C(=O)c2ccccc2)CC1` the value was “inactive”.
`Nc1ccc(Cc2ccc(N)c(O)c2)cc1O`: the result was inactive.
Then `COc1ccc2nc3c(cc2c1)Cn1c-3nc2ccccc2c1=O`, with “inactive”.
For `COC(=O)c1c(NC(=O)Cn2nc(C(F)F)cc2C(F)F)sc(C)c1C` the value was “inactive”; for `Cc1ccc(S(=O)(=O)NN2C(=O)/C(=C\c3ccc(Cl)cc3)SC2=S)cc1`, “inactive”; for `CC1CCc2nc(-c3cc4c(ccc5ccccc54)oc3=O)sc2C1` (configuration not stated), “inactive”.
In the case of `Clc1ccc(-c2ccnc(Oc3cc(Cl)ccc3Cl)n2)cc1`, the compound was classed as inactive.
For `O=S(=O)(c1ccc(O)cc1)N1CCOCC1` the value was “inactive”.
In the case of `Cc1ccc(-c2cc(C(=O)N/N=C/c3c(C)nn(-c4ccccc4)c3C)n[nH]2)s1`, the outcome was inactive.
For the compound `CC(C)c1nc2cc(C(=O)N3CCNC(=O)C3c3cccc(F)c3)ccc2o1` (configuration not stated), the outcome was inactive.
As to `Cc1ccc(N/N=C2\CCS(=O)(=O)c3sccc32)cc1`, the result was inactive.
For the compound `CC(C)(C)c1ccc(OCC(=O)NC(Cc2c[nH]c3ccccc23)C(=O)O)cc1` (configuration not stated), the outcome was inactive.
With `CC(=O)c1ccc(S(=O)(=O)N2CCOCC2)cc1`, the call was inactive.
Then `O=c1[nH]c2ccccc2nc1/C=C/c1ccc2c(c1)OCO2`, with “inactive”; and `Cc1ccc2nc(-c3ccccc3N)[nH]c2c1`, with “inactive”.
In the case of `OC[C@H]1NC[C@H](O)[C@@H](O)[C@H]1O`, the call was inactive.
Consider `COc1ccc(S(=O)(=O)N2CCOCC2)cc1`, for which the result was inactive.
As for `Cc1sc(-c2cc3c(ccc4ccccc43)oc2=O)nc1-c1ccccc1`, the call was inactive.
Then `COc1ccccc1CNc1ccc(N2CCOCC2)c(C(=O)O)c1`, with “inactive”; and `CCC(=O)N1CCN(c2ccc(Cl)cc2NC(=O)c2ccc(N3CCCC3)c([N+](=O)[O-])c2)CC1`, with “inactive”; and `O=C(c1ccccc1)N1CCN(S(=O)(=O)c2ccccc2)CC1`, with “inactive”.
Take `N#Cc1cccc(S(=O)(=O)N2CCOCC2)c1`: the result was inactive.
For `Cc1noc(C)c1S(=O)(=O)N(CC(=O)N1CCc2ccccc21)c1ccc(C(C)C)cc1`, the result was inactive.
As to `C[C@@H](NC(=O)c1nc[nH]c1C(=O)N[C@@H](Cc1ccccc1)C(=O)OC(C)(C)C)c1ccccc1`, the outcome was inactive.
For `CCN(CC)c1ccc(-c2nc3cnccn3c2NC2CCCC2)cc1` the value was “inactive”; for `Cc1ccc(S(=O)(=O)N2CCN(C(=O)N(c3ccccc3)c3ccccc3)CC2)cc1`, “inactive”; for `O=C(NN=C1c2ccccc2-c2ccccc21)c1cccc(S(=O)(=O)N2CCOCC2)c1`, “inactive”.
Take `CN(CCO)S(=O)(=O)c1ccc2c(c1)C(=NN)c1cc(S(=O)(=O)N(C)CCO)ccc1-2`: the result was inactive.
Turning to `O=C1CCCC/C1=C\Nc1ccc(O)cc1`, the result was inactive.

For the origin of these results see PubChem BioAssay AID2108 (National Center for Advancing Translational Sciences (NCATS), 2009).
